Laboratory results published in PubChem BioAssay AID1347416 (National Center for Advancing Translational Sciences (NCATS), 2020).
The whole screen tested about 4,100 compounds, of which about 1,600 (39%) were called active. Inconclusive results (about 25%) are left out. The call rests on the fitted dose curve; in most records, active means well fitted inhibition curve with a large enough effect; inconclusive means small, poorly fitted or top-dose-only effect; inactive means no such curve, though single readings can be large or run the other way. Some of the results follow.

Experiment: qHTS Validation assay for Inhibitors of Plasmodium falciparum Dd2 growth in vitro; further: nearly all actives have a fitted effect of over 70% in size
Conditions: P. falciparum Dd2 in RBCs, SYBR Green growth, 72 h; series mostly up to 28.7 µM; activity change, negative = inhibition: at the top concentration
Outline: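 P. falciparum Dd2-infected red blood cells (2.5% hematocrit, 0.3% parasitemia) grown 72 h at 37 °C under 5% O2 with compounds in a titration, 29 uM to 0.5 nM final. Growth read as SYBR Green-1 fluorescence after ~16 h lysis; artesunate 300 nM as positive control.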
On the % scale 0 is the no-effect control and ±100 the full control effect; potency means the concentration at half of the fitted maximal effect.

Potency, active:
N#Cc1nc(Nc2cc(F)cc(F)c2)c2ncn(CC(F)F)c2n1 4.73 µM
COc1ccc(-c2ccc3ncc(Nc4ccncc4)n3n2)cc1OC 4.85 µM
c1ccc(CCNc2nc(-c3ccccn3)cs2)cc1 7.5 µM
CCOCc1cc(CN2CCN(c3ccccc3OC)CC2)c(O)c2ncccc12 5.96 µM
Cc1ccc(CNCc2cc3c(C(C)(C)C)nn(-c4ccccc4)c3[nH]c2=O)cc1 0.266 µM
CN1CC2(CCCN(CC3CC3)C2)c2cc(C(=O)NCCOc3ccccc3)ccc21 (configuration not stated) 17.2 µM
CC(C)CN1C(=O)c2ccccc2C(C(=O)Nc2nccs2)C12CCCC2 (configuration not stated) 8.41 µM
C=CCOC(=O)C1=C[C@@H](c2ccc(C(F)(F)F)cc2)[C@H](CCCO)[C@@H](OCC)O1 7.5 µM
CC(=O)Nc1nc2ccccc2n1Cc1ccc(Cl)cc1 8.41 µM
CN(C)CCCn1cnc2c(c1=N)C(c1ccccc1)c1ccc3ccccc3c1O2 (configuration not stated) 3.76 µM
CCN(CC)CCn1c(=N)n(CC(O)COc2ccccc2C)c2ccccc21 (configuration not stated) 3.35 µM
CCOC(=O)c1ccccc1NC(=O)C(C)Oc1ccccc1 (configuration not stated) 10.6 µM
CCN1CCN(C(=O)c2ccc3c(c2)N(Cc2c(F)cccc2Cl)C(=O)c2ccccc2S3)CC1 0.0084 µM
Oc1c(CN2CCCCC2)cc(COCc2ccccc2)c2cccnc12 8.41 µM
COc1ccccc1NC(=O)CSc1nc2c(oc3ccccc32)c(=O)n1-c1ccc(C)cc1 15 µM
N=c1ccn(CC(=O)c2ccc(-c3ccccc3)cc2)cc1 0.944 µM
CC(C)CN(CCNC(=O)c1cc(-c2ccc(Cl)s2)nc2ccccc12)CC(C)C 7.5 µM
O=C(CN1C2=NCCCN2c2ccccc21)c1ccc(Cl)cc1Cl 6.68 µM
O=C(CSc1nc(-c2ccccc2)no1)N1CCN(c2ccc(F)cc2)CC1 4.22 µM
Cc1cc(OCCn2cc(C(=O)c3ccco3)c3ccccc32)ccc1Cl 5.31 µM
O=C(NC1CCCC1)c1ccc(OC2CCN(CCCC(F)(F)F)CC2)c(Cl)c1 9.44 µM
O=C(CCC[C@H]1NC[C@@H]2C[C@H]1CN(Cc1ccccc1)C2)NCCCN1CCCc2ccccc21 10.6 µM
Cc1ccccc1-n1c(=O)/c(=C\c2ccco2)s/c1=C(/C#N)C(=O)Nc1ccccc1 5.31 µM
Cc1ccc(C(=O)N2CCC(c3c[nH]c4ccccc34)(c3c[nH]c4ccccc34)CC2)cc1 8.41 µM
Cc1ccc(NC2=C(c3ccc(C(F)(F)F)cc3)C(=O)c3ccccc32)cc1C 2.11 µM
CC(C)(C)CC(C)(C)c1ccc(O)c(CN2CCN(CCC#N)CC2)c1 0.842 µM
CCc1ccc(C2=CC(c3cccc(C)c3)n3c(nc4ccccc43)N2)cc1 (configuration not stated) 15 µM
COc1cc(NC(=O)CSc2nc(-c3ccc(C(C)C)cc3)no2)cc(OC)c1 0.842 µM
COc1ccc(-c2cc3ccc(O)c(CN4CCCC(C)C4)c3oc2=O)cc1 (configuration not stated) 2.37 µM
CCOC(=O)C1(Cc2ccccc2Cl)CCNCC1 2.66 µM
CC1=C[C@@H](CN2CCCC2)[C@H](C(C)C)C[C@H]1Cc1nnc(-c2ccc([N+](=O)[O-])cc2)o1 3.85 µM
COc1ccc(-c2nn(-c3ccc(F)cc3)c(OC(C)=O)c2-c2ccc(NC(C)=O)cc2)cc1OC 15 µM
COc1cccc(CN2C(=O)OC3(CCN(Cc4ccc5c(c4)CCO5)CC3)C2(C)c2cccnc2)c1 (configuration not stated) 4.73 µM
O=C1NCN(c2ccccc2)C12CCN(CCCC(c1ccc(F)cc1)c1ccc(F)cc1)CC2 5.31 µM
COc1cc(O)c(C(CCN2CCCC(C)C2)c2ccc(N(C)C)cc2)c(OC)c1 (configuration not stated) 1.68 µM
COc1cccc(Nc2ccc3c(n2)C(C)(C(=O)NC2CCC2)CN(C)C3)c1 (configuration not stated) 15.3 µM
COc1ccc(CCN(C)C(=S)Nc2cccc(C)c2)cc1OC 2.11 µM
CCN(CC)S(=O)(=O)c1ccc(NC(=O)CCc2c(C)nc3cc(-c4ccc(Cl)cc4)nn3c2C)cc1 4.73 µM
Cc1nn2c(c1-c1ccccc1-c1ccccc1)N(CCC(C)C)CCC2 0.243 µM
O=S(=O)(Nc1cc2nc3ccccc3nc2n1Cc1ccccc1)c1ccc(Cl)cc1 1.19 µM
COc1cccc(/C=C/C(=O)Nc2ccc3nc(N4CCN(C)CC4)cc(C)c3c2)c1OC 5.96 µM
CCOC(=O)c1c(CN2CCCCC2)n(C)c2cc(Br)c(O)cc12 7.5 µM
COc1cc(C2Nc3ccc4ccccc4c3C3=C2C(=O)CC(C)(C)C3)ccc1OC(C)C(=O)O (configuration not stated) 6.68 µM
Cc1nc2sc(C(=O)Nc3ccc(F)cc3)c(N)c2c(-c2ccc(Br)cc2)c1C(=O)Nc1ccc(Cl)cc1 8.41 µM

Activity change, negative = inhibition, inactive:
COc1ccc(S(=O)(=O)N2CCC(Oc3ncccc3C(=O)N3CCOCC3)C2)cc1 (configuration not stated) 17.3%
CC(=O)Nc1ccc(CN2CC(Oc3ccc(F)c(C)c3)C2)cc1 -23.8% [at 43.1 µM]
CCn1nccc1C(=O)N1CCCC(n2cc(-c3nc(-c4ccccc4)no3)nn2)C1 (configuration not stated) 12.5%
COc1cc(NC(=O)Cn2c(N(C)Cc3ccccc3)nc(C)cc2=O)cc(OC)c1 -19.9%
O=C1Nc2ccc(-c3ccccc3F)cc2C(=O)N2CCN(C(=O)c3ccccc3)C[C@H]12 -15.2% [at 43.1 µM]
Cc1nc(CCNC(=O)C2CC2)no1 12.3%
CN(C)c1ccc(NC(=O)Oc2ccccc2)cc1 11.4%
Cc1ccc(NC(=O)c2cc3n(n2)CC(c2ccc(Cl)cc2)OC3)cc1 (configuration not stated) 3.18%
COc1ccc(CNC(=O)CC[C@@H]2CNC(=O)[C@@H]3C[C@H](NCc4ccccc4)CN23)cc1 41%
Cc1ccc(C)c(-c2[nH]ncc2CN2CCCC(CO)(CCc3ccccc3)C2)c1 (configuration not stated) -24.8%
CCOCCCn1c(SCC(=O)NCCCOC)nc2c(sc3ccccc32)c1=O 59%
COC(=O)C1=C(C)Nc2nnnn2C1c1ccccc1Cl (configuration not stated) 15.4%
O=C1Nc2ccccc2CN(CC2CC2)C12CCNCC2 1.97%
Cc1c(C(=O)N2CCN(c3ccccn3)CC2)oc2ccccc12 24.9%
Cc1nc(NCc2ccccc2)[nH]c(=O)c1CCC(C)C -0.527%
Cc1ccc(C(=O)N2CCN(c3nnc4c(Cl)cccn34)CC2)cc1F -6.08%
CCOc1ccc(C2Cn3nnc(-c4nc(-c5ccsc5)no4)c3CO2)cc1 (configuration not stated) 12.1%
CCOC(=O)Cn1c(=O)oc2cc(S(=O)(=O)N3CCCC(C)C3)ccc21 (configuration not stated) 1.29%
CCC(C(=O)Nc1nc(C)c(C)s1)c1ccccc1 (configuration not stated) -13.3%
CN(C)C[C@@H]1CN(S(C)(=O)=O)C[C@H]1NC(=O)c1ccccc1 12.9%
Cc1nccn1C1(C(=O)O)CCN(Cc2ccc(-c3ccn[nH]3)o2)CC1 93.2%
CN(C)C(=O)N1CCCC(C(=O)NCc2nc(C3CCCCC3)no2)C1 (configuration not stated) 36.9%
Cc1ccc(Oc2c(CCC(=O)NC(C)C)c(C)nn2-c2ccccc2)cc1 -18.5%
Cn1cnc(S(=O)(=O)N2CCCOCCNC(=O)[C@@H]3CCC[C@@H]32)c1 21.7%
Cc1ccc(CN2CCc3oc(C)c(C(=O)N(C)CC(=O)N4CCCC4)c3C2)cc1 -21.8%
CCNC(=O)NC(=O)C(C)Sc1nc2ccccc2c(=O)n1-c1cccnc1 (configuration not stated) 14.2%
O=C(Nc1ccc([C@@H](O)[C@H]2COCC(=O)N2Cc2ccccc2F)cc1)c1ccccc1 3.31% [at 43.1 µM]
CN(Cc1cccnc1)Cc1ccccc1C(F)(F)F 31.1% [at 43.1 µM]
COc1ccc(S(=O)(=O)N2CCN(C(=O)c3cc(-c4ccccc4OC)n[nH]3)CC2)cc1 12.6%
COc1cccc(OCCn2cc(C(=O)c3ccco3)c3ccccc32)c1 54.6%
O=C(O)CC1(CC(=O)N2CCN3C(=O)N(Cc4ccccc4)C(=O)[C@H]3C2)CCCC1 -25.2% [at 43.1 µM]
CN(C)C(=O)c1ccc(OC2CCN(C(=O)c3cccs3)CC2)nc1 -30.1%
O=C(NCCc1nc(-c2cccnc2)no1)c1coc2c1C(=O)CCC2 32.2%
CCOc1ccc(-c2cc3c(=O)n(CCNC(=O)c4ccccc4OC)ccn3n2)cc1 -7.19%
COc1ccc(-c2ncc3c(n2)OCCN(Cc2ccccc2)C3=O)cc1 -13.6% [at 43.1 µM]
CCc1nc2ccc(C(=O)NCc3ccccc3C)cc2nc1CC 6.91%
CCn1cc(C(=O)N2CCN(c3cccc(C)c3)C(C)C2)c(=O)c2cc(S(=O)(=O)N3CCOCC3)ccc21 (configuration not stated) 7.89%
Cn1nc(-c2nncn2CC2CC2)c2c1CCN(C(=O)c1nn(C)c3ccccc13)C2 -12%
CC(C)(C)OC(=O)N1CCC(CNC(=O)c2ccc(F)cc2)CC1 29.3%
O=C(c1cc2cc(Br)ccc2[nH]1)N1CCc2ccccc21 -28.9%
Cc1noc(C2CC3(CCN(C(=O)c4cccn4C)CC3)CN2C)n1 (configuration not stated) 4.95%
CC(C)Oc1ccc2c(NC(=O)c3ccn(C)n3)nn(CC(F)(F)F)c2c1 22.3%
CC(C)c1ccc(NC(=O)CSc2nc(=O)n(Cc3ccccn3)c3c2CCC3)cc1 -16.5%
